MCF10A rereplic – A quantitative high throughput screen for small molecules that induce DNA re-replication in MCF 10a normal breast cells; Potency, µM (doses to about 46.1 µM), hits mostly activators; 350,000 tested, 2.9% active; MCF 10A DNA re-replication, Hoechst nuclear intensity, 48 h; AID 624296, 2012; further: nearly all actives have a fitted effect of over 50% in size
ELG1 repair inh – qHTS screen for small molecules that inhibit ELG1-dependent DNA repair in human embryonic kidney (HEK293T) cells expressing luciferase-tagged ELG1; HEK293T ELG1-luciferase reporter, luminescence, 16 h; DNA damage induced by 5-fluorouridine; Potency, µM (top dose mostly 46.1 µM), most hits filed as inhibitors; 330,000 tested, 2.3% active; further: nearly all actives have a fitted effect of over 55% in size
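Quantitative HTS, concentration-response format. 2,000 cells/well co-treated with 5-fluorouridine and compound, 16 hr in 5% CO2 at 37 °C; ONE-Glo luminescence read after 30 min.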
KB-V1 cytotox – qHTS assay for MDR1-selective chemotherapeutics: Primary screen using the drug-selected MDR subline cells KB-V1; 400,000 tested, 3.4% active; KB-V1 MDR cells viability, CellTiter-Glo, 72 h; AID 1347076, 2019; Potency, µM (top dose mostly 46.1 µM), actives largely listed as cytotoxic; further: nearly all actives have a fitted effect of over 60% in size
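Luminescent ATP read-out (CellTiter-Glo, 10 min) measures survival of drug-selected KB-V1 MDR cells after 72 h, 37 degrees C compound exposure. Medium: phenol-red-free DMEM, 10% FBS. Values from fitted concentration-response curves.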
SW480 rereplic – A quantitative high throughput screen for small molecules that induce DNA re-replication in SW480 colon adenocarcinoma cells; SW480 DNA re-replication, Hoechst DNA content imaging, 48 h; Potency, µM (highest dose often 46.1 µM), hits mostly activators; 340,000 tested, 1.8% active; AID 624297, 2012; further: nearly all actives have a fitted effect of over 55% in size
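First, 250 cells per well were seeded. Next, compound or vehicle (23 nL) was pinned in, plates sat 48 hr at 37 C. Finally Hoechst was added for 40 min before fluorescence scanning.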
KB-3-1 cytotox – qHTS assay for MDR1-selective chemotherapeutics: Primary screen using the parental adenocarcinoma cell KB-3-1; KB-3-1 viability, CellTiter-Glo ATP luminescence, 72 h; Potency, µM (highest dose often 46.1 µM), actives largely listed as cytotoxic; 400,000 tested, 1.4% active; further: nearly all actives have a fitted effect of over 60% in size
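Cytotoxicity measured as CellTiter-Glo luminescence after 72 h at 37 C. Compound titrations were pinned onto drug-naive KB-3-1 parental adenocarcinoma cells grown in DMEM with 10% FBS, and normalized data fitted to concentration-response curves.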
Of the large screens only hits and unclear results are named; the others gave an inactive call. Hits are enriched below; roughly 8.2% of the tested compounds scored in any of these assays. The call rests on the fitted dose curve; in most records, active means well fitted curve in the direction sought with a large enough effect; inconclusive means small, poorly fitted or top-dose-only effect, or another doubt; inactive means no such curve, though single readings can be large; an effect the other way counts as inactive or inconclusive.

COc1ccccc1CNC(=O)C1CCN(S(=O)(=O)Cc2ccccc2)CC1	none (no result: MCF10A rereplic, ELG1 repair inh, SW480 rereplic)
CC(=O)c1ccc(NC(=O)C2CCC(CNS(=O)(=O)c3ccc4c(c3)CCCC(=O)N4)CC2)cc1 (stereo unspecified)	none (no result: MCF10A rereplic, ELG1 repair inh, SW480 rereplic)
O=C(CC1Oc2ccccc2NC1=O)NCc1ccccc1 (stereo unspecified)	none
CCOC(=O)c1c(-c2ccccc2)csc1NC(=S)NC	MCF10A rereplic 18.4µM, SW480 rereplic inconclusive
COc1ccc(-c2cc(C(F)F)nc(-n3nc(C)cc3C)n2)cc1	ELG1 repair inh inconclusive, KB-V1 cytotox 23.1µM
Cc1cc(C)n(-c2nc(-c3ccc(Cl)c(Cl)c3)cs2)n1	MCF10A rereplic 7.08µM, ELG1 repair inh inconclusive
CCOC(=O)Cc1csc(/N=C/c2c(O)n(-c3ccccc3C(F)(F)F)c(=O)c3ccccc23)n1	ELG1 repair inh 13µM, KB-3-1 cytotox inconclusive
CCOC(=O)CC(=O)CSc1nc2c(sc(=S)n2-c2ccccc2)c(=O)[nH]1	MCF10A rereplic 16µM
CCc1nc2ccc(C(=O)Nc3cccc(OCC(=O)N(C)C)c3)cn2c1N(CCC(C)C)CCN(C)C	none (no result: MCF10A rereplic, ELG1 repair inh, SW480 rereplic)
Cc1ccc(CNC(=O)c2ccc3c(=O)n(CC4CCCO4)c(=S)[nH]c3c2)cc1 (stereo unspecified)	MCF10A rereplic inconclusive, KB-V1 cytotox 16.4µM (no result: ELG1 repair inh)
O=C(/C=C/c1ccc(F)cc1)NC(=S)Nc1ccccc1C(=O)NC1CCCCC1	MCF10A rereplic inconclusive, KB-V1 cytotox 16µM, SW480 rereplic inconclusive
CC(C)c1ccc(NC(=O)COC(=O)C2CCCCC2)cc1	ELG1 repair inh inconclusive (no result: KB-V1 cytotox, KB-3-1 cytotox)
Cc1ccc(C)c(N2CCN(C(=O)CCc3nc(-c4ccc(Br)cc4)no3)CC2)c1	ELG1 repair inh inconclusive
Cc1cc(C)nc(SCC(=O)Nc2sc3c(c2C#N)CCC(C)C3)n1 (stereo unspecified)	KB-V1 cytotox inconclusive (no result: ELG1 repair inh)
CNC(=O)C1CCC(Cn2c(=O)c3sccc3n(CC(=O)NCc3cccc(OC)c3)c2=O)CC1 (stereo unspecified)	none (no result: MCF10A rereplic, ELG1 repair inh, SW480 rereplic)
Cc1ccc(C(=O)N2CC(=O)Nc3ccc(C)cc3C2c2ccccc2)cc1 (stereo unspecified)	none
COC(=O)c1ccc(COc2ccccc2OC)o1	none
O=C(N[C@@H]1C/C=C\C[C@H](CC(=O)N(CCO)Cc2ccccc2)C(=O)N[C@@H](Cc2ccccc2)COC1=O)OCC1c2ccccc2-c2ccccc21	MCF10A rereplic 13µM, SW480 rereplic inconclusive, KB-3-1 cytotox inconclusive
CCCCCCCCN1C(=O)[C@H](CC(=O)NCCCC)C[C@@]2(C(=O)OC)CC(C)(C)CC=C12	KB-V1 cytotox 20.6µM, KB-3-1 cytotox inconclusive (no result: MCF10A rereplic, ELG1 repair inh, SW480 rereplic)
COc1ccc2nc3c(cc2c1)c(NC(=O)CC(C)C)nn3CC(C)C	MCF10A rereplic 7.31µM, SW480 rereplic 8.2µM
Cc1ccc(/C=C2/CCc3c([nH]c4ccccc34)C2=O)cc1	ELG1 repair inh inconclusive
Cc1onc(-c2c(F)cccc2Cl)c1C(=O)N1CCN(c2ncc(Br)cn2)CC1	ELG1 repair inh 13µM
CCOc1c(Cl)cc(CNc2ccc(N3CCCC3)cc2)cc1OC	MCF10A rereplic inconclusive, ELG1 repair inh inconclusive, SW480 rereplic 10µM, KB-3-1 cytotox inconclusive
COc1cc2c(cc1NC(=O)C(C)Sc1ccc(NC(C)=O)cc1)oc1ccccc12 (stereo unspecified)	MCF10A rereplic inconclusive, ELG1 repair inh 16µM, KB-3-1 cytotox inconclusive
C/C(=N\Nc1ccc(C)c(Cl)c1)c1cccnc1	ELG1 repair inh inconclusive
N#Cc1c(Oc2ccc3ccccc3c2)sc(C(=O)c2ccccc2)c1N	MCF10A rereplic inconclusive, ELG1 repair inh 12µM, KB-3-1 cytotox inconclusive
CCn1nnc(NC(=O)C(C)Oc2ccc(Cl)cc2Cl)n1 (stereo unspecified)	KB-V1 cytotox 18µM
COc1ccccc1C(CC(=O)Nc1ccc(C)c(C)c1)c1ccc(OC(C)C)cc1 (stereo unspecified)	SW480 rereplic inconclusive
O=[N+]([O-])c1ccc(-c2cn3ccccc3n2)cc1	KB-V1 cytotox inconclusive (no result: ELG1 repair inh)
c1ccc2c(CSc3nnc(-c4ccncc4)o3)cccc2c1	MCF10A rereplic inconclusive, KB-V1 cytotox 15µM
COc1ccc2oc(C(=O)OCC(=O)NC3CCS(=O)(=O)C3)c(C)c2c1 (stereo unspecified)	none (no result: MCF10A rereplic, ELG1 repair inh, SW480 rereplic)
O=C(Nc1cnn(Cc2ccc(F)cc2)c1)C(c1ccccc1)c1ccccc1	ELG1 repair inh inconclusive, KB-V1 cytotox 5.2µM, KB-3-1 cytotox inconclusive
Cc1ccc2c(c1)C(c1ccccc1)N(C(=O)C(C)C)CC(=O)N2 (stereo unspecified)	none
CCOC(=O)CCCc1ccc(/C(C)=N/NC(N)=S)cc1	ELG1 repair inh 9.2µM, KB-V1 cytotox 8.2µM, KB-3-1 cytotox inconclusive
CCN1C=CC(=C2C(=O)c3ccccc3C2=O)C=C1	ELG1 repair inh inconclusive, KB-V1 cytotox 8.2µM, KB-3-1 cytotox 15µM
O=C(NNC(=O)C1CC(c2cccs2)=NO1)Nc1ccc(Cl)cc1 (stereo unspecified)	none
O=C(Cc1ccccc1)Nc1c(C(=O)N2CCN(c3ccc(F)cc3)CC2)oc2ccccc12	KB-V1 cytotox 12µM (no result: MCF10A rereplic, ELG1 repair inh, SW480 rereplic)
COC(=O)c1c(NC(=O)C2SC(=NC3CCCCC3)C(C(N)=O)=C2N)sc2c1CCCC2 (stereo unspecified)	MCF10A rereplic inconclusive
Cc1ccc(-c2cc(C(=O)N/N=C/c3ccc([N+](=O)[O-])o3)c3ccccc3n2)o1	MCF10A rereplic inconclusive, KB-V1 cytotox inconclusive, SW480 rereplic inconclusive
COc1ccc(C(=O)N=C2CCC(C#N)=C3c4cc(OC)c(OC)cc4CCN23)cc1	MCF10A rereplic inconclusive, KB-V1 cytotox 12µM, KB-3-1 cytotox inconclusive
CCN(CC)CCNC(=O)c1ccc(NC(=O)c2cccc(S(=O)(=O)N(C)C3CCCCC3)c2)cc1	none (no result: ELG1 repair inh)
COc1cccc(/C=N/n2c(=O)[nH]c3ccccc32)c1OC	ELG1 repair inh inconclusive, SW480 rereplic 4.1µM
COc1cc(C2CC(=O)c3c([nH]c(C(=O)OCCOC(C)C)c3C)C2)cc(OC)c1OC (stereo unspecified)	ELG1 repair inh 10.3µM
COc1cccc(C(=O)C2CCCN(C(=O)CCc3scnc3C)C2)c1 (stereo unspecified)	KB-V1 cytotox inconclusive
COC(=O)c1ccc(C(=O)NC2CCCc3c2cnn3-c2ccc(C)c(C)c2)cc1 (stereo unspecified)	MCF10A rereplic 2.3µM, KB-V1 cytotox 5.2µM, SW480 rereplic 6.5µM, KB-3-1 cytotox 1.6µM
Cc1ccc(S(=O)(=O)N2CCCCC2)cc1NC(=O)c1cncc(Br)c1	ELG1 repair inh 5.8µM
CCN(CC)CCCNC(=O)c1ccc2c(c1)sc1nc(-c3ccc(C)cc3)cn12	KB-V1 cytotox inconclusive, KB-3-1 cytotox 16µM (no result: MCF10A rereplic, ELG1 repair inh, SW480 rereplic)
CC(C)C(=O)NC(c1ccccc1Cl)c1c(O)ccc2ccccc12 (stereo unspecified)	none

Screens as filed in PubChem BioAssay.
